# From the supplement of paper PMC10127200
# Structures can show the parent of a compound that is named as a salt.
# Tests used:
# Assay in all cases: Euclidean distance of Cell Painting phenotypic profile (signed KS, 77 features) to DMSO centroid (dimensionless distance); 5 or 10 uM (library dependent); higher = stronger phenotypic change vs DMSO (phenoactivity)
# Details in all cases: 48 h
# 786-O = tested on: 786-O
# Outline: (§1)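 Five cancer lines and a healthy fibroblast line received library compounds at 10 or 5 uM (library-dependent, 0.1% DMSO final) for 48 h. Stained cells were imaged confocally at 20X (9 fields/well). Harmony extracted 77 features, each scored as a signed Kolmogorov-Smirnov statistic against same-plate vehicle wells. Profiles were plate-position corrected, correlation-weighted and replicate-averaged at the top dose. Phenoactivity is the Euclidean distance from each profile to the median vehicle profile.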
# A549 = tested on: A549
# Outline: as §1
# DU145 = tested on: DU145
# Outline: as §1
# FB = tested on: FB
# Outline: as §1
# HEPG2 = tested on: HEPG2
# Outline: as §1
# OVCAR4 = tested on: OVCAR4
# Outline: as §1
SMILES,Euclidean distance (786-O),Euclidean distance (A549),Euclidean distance (DU145),Euclidean distance (FB),Euclidean distance (HEPG2),Euclidean distance (OVCAR4)
Cc1c(O)cccc1C(=O)N[C@@H](CSc1ccccc1)[C@H](O)CN1C[C@H]2CCCC[C@H]2C[C@H]1C(=O)NC(C)(C)C [Nelfinavir Mesylate],1.88,2.45,1.22,1.59,1.01,1.16
CNC(=O)CN(CCN(CCN(CC(=O)[O-])CC(=O)NC)CC(=O)[O-])CC(=O)[O-].[Gd+3] [Gadodiamide],0.953,1.55,1.5,0.962,,1.1
Cn1nnnc1SCC1=C(C(=O)O)N2C(=O)[C@@H](NC(=O)[C@H](OC=O)c3ccccc3)[C@H]2SC1 [Cefamandole nafate],1.06,0.559,1.12,0.954,0.484,0.965
CCCCOc1c(C(=O)c2c(F)cc(C)cc2F)c[nH]c2nncc1-2,1.55,2.16,1.61,1.37,,2.1
NS(=O)(=O)c1cc2c(cc1Cl)NCNS2(=O)=O [Hydrochlorothiazide],1.82,1.08,1.44,1.02,,0.927
CN(C)Cc1cccc(N=C(c2ccccc2)c2c(O)[nH]c3cc(C(=O)N(C)C)ccc23)c1,0.777,0.99,1.08,3.16,,1.3
N=c1ccn2c(n1)O[C@H]1[C@H](O)[C@@H](CO)O[C@H]12 [Cyclocytidine HCl],3.43,2.7,2.45,3.66,,4.57
C=CCn1c(=O)c2cnc(Nc3ccc(N4CCN(C)CC4)cc3)nc2n1-c1cccc(C(C)(C)O)n1,3.28,2.56,2.52,3.63,,3.95
CCOC(=O)[C@H](CCc1ccccc1)N[C@H]1CCCN2CCC[C@@H](C(=O)O)N2C1=O [Cilazapril Monohydrate],1.14,1.31,0.828,1.03,,1.38
CC(C)[C@H](O)C(=O)N[C@@H](C)C(=O)N[C@@H]1C(=O)N(C)CCc2ccccc21,1.12,1.34,1.12,1.22,,1.03
COc1cc(NS(=O)(=O)c2ccc(N)cc2)nc(OC)n1 [Sulphadimethoxine],1.31,1.11,1.61,1.62,,1.44
CCCCCCCCCCCCc1ccc(S(=O)(=O)Nc2nncs2)cc1,1.69,1.57,0.932,1.16,,1.51
Cc1ccc2c(=O)c3cccc(CC(=O)O)c3oc2c1C [DMXAA (Vadimezan)],2.33,0.921,1.14,1.4,,1.04
C[C@@H]1C[C@H]2[C@@H]3C[C@H](F)C4=CC(=O)C=C[C@]4(C)[C@@]3(F)[C@@H](O)C[C@]2(C)[C@@]1(O)C(=O)CO [Flumethasone],1.24,2.47,2.17,2.26,0.627,1.97
NC(=O)Nc1cc(-c2cccc(F)c2)sc1C(=O)N[C@H]1CCCNC1,3.38,3.15,3.87,3.82,,4.24
CC(C)(O)CC(=O)NCCn1ccc2ncnc(Nc3ccc(Oc4cccc(C(F)(F)F)c4)c(Cl)c3)c21,1.98,2.02,1.57,1.52,1,1.73
CC(=O)Nc1ccccc1 [Acetanilide],0.827,0.504,0.799,0.893,0.768,1.34
CC(C)NC(=N)NC(=N)Nc1ccc(Cl)cc1 [Proguanil],1.21,1.28,0.798,0.927,0.823,1.25
COc1cc(Nc2nc3ccccc3nc2NS(=O)(=O)c2ccc(NC(=O)c3ccc(C)c(OC)c3)cc2)cc(OC)c1,0.677,1.26,1.17,0.743,,1.07

SMILES,Euclidean distance (786-O),Euclidean distance (A549),Euclidean distance (DU145),Euclidean distance (FB),Euclidean distance (HEPG2),Euclidean distance (OVCAR4)
CN(C)Cc1cccc(N/C(=C2\C(=O)Nc3cc(C(N)=O)ccc32)c2ccccc2)c1,1.11,1.06,1.33,2.56,,1.22
Clc1ccc(C2(c3ccc(-c4cn[nH]c4)cc3)CCNCC2)cc1,2.95,3.29,3.8,4.67,,3.48
CC(C)c1cnn2c(NCc3ccccc3)cc(NCCCCCCN)nc12,0.657,0.869,0.933,0.961,,1.08
NCCCCCC(=O)O,0.84,1.89,2.26,1.67,,1.43
CC(=O)c1ccc(S(=O)(=O)NC(=O)NC2CCCCC2)cc1 [Acetohexamide],0.925,0.868,0.836,1.19,0.469,0.995
Cc1ccc(-n2nc(C(C)(C)C)cc2NC(=O)Nc2ccc(OCCN3CCOCC3)c3ccccc23)cc1 [BIRB 796 (Doramapimod)],1.54,0.959,1.2,1.38,,1.21
CC(C)C[C@@H](C(=O)N[C@H](C(=O)OC1CCCC1)c1ccccc1)[C@H](O)C(=O)NO [Tosedostat (CHR2797)],0.679,1.35,0.893,1.15,,1.27
O=S(=O)(NCCNC/C=C/c1ccc(Br)cc1)c1cccc2cnccc12,2.02,1.32,2.19,1.3,,1.89
CCN(CC)CCOC(=O)C(c1ccccc1)c1ccccc1 [Adiphenine HCl],1.67,0.625,0.633,1.43,,0.992
COCC[n+]1c2c(n(Cc3cnccn3)c1C)C(=O)c1ccccc1C2=O [YM155 (Sepantronium Bromide)],5.76,5.14,7.03,5.89,3.26,5.47
C[C@@]1(c2cc(-c3cncnc3)c(F)cc2F)CCSC(N)=N1,2.11,1.07,1.06,1.09,,0.965
O=C(NOCC(O)CO)c1cc(Br)c(F)c(F)c1Nc1ccc(I)cc1F (centres undefined),1.97,2.76,1.78,2.89,,1.17
Cn1cc(-c2ccc(S(=O)(=O)n3ccc(/C=C/C(=O)Nc4ccccc4N)c3)cc2)cn1,2.25,2.63,2.82,2.84,3.21,3.37
COCCOc1ccc2c(c1)ncn2-c1ccc2cccc(N3CCC(N)CC3)c2n1,2.57,3.24,3.51,3.61,,3.88
CCc1c(C(=O)NCCc2ccc(N3CCCCC3)cc2)[nH]c2ccc(Cl)cc12,1.69,1.48,1.01,1.21,,1.47
C[C@@H]1C(=O)O[C@H]2C[C@@]34[C@H]5C[C@@H](C(C)(C)C)[C@]36[C@@H](OC(=O)[C@@H]6O)O[C@@]4(C(=O)O5)[C@]21O [Ginkgolide A],0.788,1.51,1.93,1.46,,1.21
CS(=O)(=O)c1cccc(CNc2nc(Nc3ccc4c(c3)CCC(=O)N4)ncc2C(F)(F)F)c1,3.16,2.6,3.07,3.24,,1.34
NC(=O)c1ncn([C@@H]2O[C@H](CO)[C@@H](O)[C@H]2O)c1N [Acadesine],1,1.3,0.856,1.35,,0.909
"c1ccc(C2CN3CCSC3=N2)cc1 (single isomer, unassigned; (-)) [(-)-Tetramisole]",1.24,1.23,0.518,0.965,,2.19

SMILES,Euclidean distance (786-O),Euclidean distance (A549),Euclidean distance (DU145),Euclidean distance (FB),Euclidean distance (HEPG2),Euclidean distance (OVCAR4)
Cc1cc(NC(=O)Nc2ccc(N(C)C)cc2)c2cc(F)cc(F)c2n1,0.716,1.16,0.704,0.943,,0.985
C[C@@H]1CN(CC(=O)Nc2ccc3c(c2)Cc2cccc(-c4cc(=O)cc(N5CCOCC5)o4)c2S3)C[C@H](C)O1,1.16,1.25,1.41,1.37,,2.14
CCOCCn1c(N2CCCN(C)CC2)nc2ccccc21 [Emedastine],0.676,0.686,,0.988,0.905,0.553
CCC(=O)NCC[C@@H]1CCc2ccc3c(c21)CCO3 [Ramelteon],1.15,0.978,,0.887,1.02,1.07
Cc1cc(Nc2cc(N)ncn2)c(=O)n2c1C(=O)NC21CCCCC1,0.779,0.866,,1.08,0.427,1.18
C[C@H](CSC(=O)c1ccccc1)C(=O)N1C[C@@H](Sc2ccccc2)C[C@H]1C(=O)O [Zofenopril calcium],0.845,0.393,,0.787,0.559,0.93
CC1(C)S[C@@H]2[C@H](NC(=O)[C@H](NC(=O)N3CCNC3=O)c3ccccc3)C(=O)N2[C@H]1C(=O)O [Azlocillin sodium salt],0.826,0.805,,1.08,0.67,1.47
"CC1CCC(C(C)C)C(O)C1 (single isomer, unassigned; (-)) [(-)-Menthol]",0.7,0.703,,0.797,0.699,0.955
CC1=C(/C=C/C(C)=C/C=C/C(C)=C/C(=O)O)C(C)(C)CCC1 [Tretinoin],1.24,1.29,,2.68,1.21,1.18
CCc1nc(N)nc(N)c1-c1ccc(Cl)cc1 [Pyrimethamine],1.19,3.4,,0.96,1.83,2.25
Cc1cc2c(s1)Nc1ccccc1N=C2N1CCN(C)CC1 [Olanzapine],1.03,1.01,,1.48,0.621,1.61
Cc1ccsc1C(=CCCN1CCC[C@@H](C(=O)O)C1)c1sccc1C [Tiagabine],0.676,0.377,,0.779,0.574,1.14
O=c1c(O)c(-c2ccc(O)cc2O)oc2cc(O)cc(O)c12 [Morin Hydrate],0.826,0.616,,0.68,0.312,1.06
N[C@H]1C(O)O[C@H](CO)[C@@H](O)[C@@H]1O (some centres undefined) [Glucosamine],0.508,0.407,,0.896,1.07,1.28
O=C(CCCN1CCC(O)(c2ccc(Cl)cc2)CC1)c1ccc(F)cc1 [Haloperidol],1.27,0.777,,1.09,1.04,1.95
Cc1ccc(Sc2ccccc2N2CCNCC2)c(C)c1 [Vortioxetine],2.68,2.71,,2.68,5.06,2.43
Cc1nnc(C(=O)NC(C)(C)c2nc(C(=O)NCc3ccc(F)cc3)c(O)c(=O)n2C)o1 [Raltegravir potassium],1.12,0.895,,1.33,0.632,1.04
CC/C=C\C/C=C\C/C=C\C/C=C\C/C=C\CCCC(=O)O [Eicosapentaenoic Acid],0.992,1.07,,0.941,0.664,1.41
